Screening results: PubChem, National Center for Advancing Translational Sciences (NCATS)
A selection: hits, their analogues and other compounds. The true share with any hit is near 2.3%.
Nrf2 ARE act: activators of Nrf2 (ARE) signaling; Potency, µM (doses to about 46.1 µM), usual class: activators; actives 0.31% (n = 410,000); AREc32 ARE-luciferase reporter (MCF7-derived line), luminescence, 24 h; note: nearly all actives have a fitted effect of over 65% in size
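Steps: seed AREc32_Fluc cells (1000/well, 5% FBS OPTI-MEM); incubate overnight at 37 deg C; add 23 nL compound; incubate 24 hr; add Steady-Glo; hold 30 min RT; read luminescence.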
Nrf2 inh: inhibitors of Nrf2 signaling; A549 ARE-Fluc reporter, luciferase luminescence, 18-24 h; Potency, µM (series often up to 46 µM), usual class: inhibitors; actives 2.1% (n = 360,000); AID 504444; note: nearly all actives have a fitted effect of over 60% in size
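Cells were seeded and rested 2 h, then exposed to compounds for 18-24 h. CellTiter-Fluor was read first as a viability measure. BugLite was added 15 min before the final luminescent read of ARE-luciferase activity in A549 cells.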
Giardia kill: kills Giardia lamblia | actives 0.15% (n = 340,000) | activity change, % at 7.66 µM, hits read low | Giardia lamblia trophozoite viability; in the data active = activity change below about -80%; inconclusive = between about -30% and that limit;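 note: parasites exposed to compound for two days anaerobically before the ATP read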
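Giardia lamblia trophozoites (100 cells/well) were incubated with compounds for 48 h at 37 deg C under anaerobic conditions. Viability was read as ATP content by one-step luminescence after 15-30 min at room temperature.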
A549 tox: kills or reduces viability of A549 cells in Nrf2 counter-screen; actives 0.16% (n = 390,000); AID 504648; Potency, µM (series often up to 46 µM), most hits filed as inhibitors; A549 ARE-Fluc cells, CellTiter-Fluor viability, 18-24 h
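Cytotoxicity counterscreen: CellTiter-Fluor fluorescence was measured in A549 ARE_Fluc cells after 18-24 h of compound exposure in a concentration series. The subsequent BugLite luminescent read reports ARE-luciferase activity.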
Anesthetic bind: binds horse apoferritin like a general anesthetic; P02791; apoferritin/1-aminoanthracene competitive binding, fluorescence; actives 0.074% (n = 350,000); Potency, µM (doses to about 77.5 µM), most hits filed as inhibitors; AID 485281; note: nearly all actives have a fitted effect of over 20% in size
Target sequence (P02791 2-175 limits assumed): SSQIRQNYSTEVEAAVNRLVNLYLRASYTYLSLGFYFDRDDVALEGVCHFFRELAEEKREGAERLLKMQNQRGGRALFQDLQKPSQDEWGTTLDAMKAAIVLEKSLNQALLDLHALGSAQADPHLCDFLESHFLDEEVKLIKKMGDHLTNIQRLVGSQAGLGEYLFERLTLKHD
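Steps: apoferritin (10 uM) was premixed with half-saturated 1-AMA in PBS, compounds were pin-transferred, plates stood 10 min at room temperature, fluorescence was read at 380/535 nm, and curves were fitted with a Hill equation.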
mIDH1 inhibitor: blocks human mutant IDH1 R132H enzyme; O75874; IDH1-R132H enzyme, NADPH consumption, diaphorase/resazurin fluorescence; Potency, µM (series often up to 76.6 µM), actives largely listed as inhibitors; actives 0.093% (n = 390,000); note: nearly all actives have a fitted effect of over 65% in size
Target sequence (O75874 whole entry R132H, stated change not applied): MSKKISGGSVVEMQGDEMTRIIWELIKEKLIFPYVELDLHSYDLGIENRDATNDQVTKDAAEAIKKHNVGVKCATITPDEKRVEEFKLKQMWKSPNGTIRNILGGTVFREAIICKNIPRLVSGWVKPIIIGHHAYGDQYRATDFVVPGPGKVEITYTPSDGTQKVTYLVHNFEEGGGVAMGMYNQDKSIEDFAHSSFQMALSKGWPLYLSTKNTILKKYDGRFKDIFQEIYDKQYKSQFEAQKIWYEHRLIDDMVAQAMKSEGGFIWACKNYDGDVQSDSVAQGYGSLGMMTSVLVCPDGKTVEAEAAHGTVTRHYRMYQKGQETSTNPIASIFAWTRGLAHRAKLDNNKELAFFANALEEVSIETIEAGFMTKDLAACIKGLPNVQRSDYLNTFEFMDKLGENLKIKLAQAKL
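IDH1-R132H (0.5 ug/mL dispensed) in pH 7.5 Tris buffer was preincubated 30 min with compound, then given a substrate mix of 0.016 mM NADPH and 2 mM alpha-KG for 80 min at room temperature; remaining NADPH was read by diaphorase/resazurin fluorescence.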
Of the large screens only hits and unclear results are named; the others gave an inactive call. Unless noted, calls come from the whole dose curve; as a rule, active = well fitted curve in the direction sought with a large enough effect; inconclusive = small, poorly fitted or top-dose-only effect, or another doubt; inactive = no such curve, though single readings can be large; an effect the other way counts as inactive or inconclusive.

COc1ccc(OC)c(-c2cc(C(=O)NCc3ccco3)no2)c1	Nrf2 ARE act 11µM
COC(=O)CC1(C(=O)OC)Oc2ccc(Br)cc2C(=O)N1c1cc(Cl)c(Cl)cc1Cl (configuration not stated)	Nrf2 inh inconclusive
CCOC(=O)Cn1c(=NC(=O)c2ccc([N+](=O)[O-])s2)sc2ccccc21	Nrf2 inh inconclusive, Giardia kill -96
O=C(Nc1ccccc1C(=O)N/N=C/c1ccco1)c1ccccc1	Nrf2 ARE act 3.55µM
O=C(NNC(=O)c1ccc([N+](=O)[O-])cc1)c1ccc(Br)cc1	none
COc1cc(-c2cnc3c(NC(C)=O)cc(-c4ccccc4CN(C)C)cn23)cc(OC)c1OC	none (no result: Nrf2 inh, Giardia kill, A549 tox, Anesthetic bind, mIDH1 inhibitor)
O=C(Nc1ccc(-c2nnc3n2CCCCC3)cc1)c1cc2ccccc2o1	Anesthetic bind inconclusive
O=C(Nc1cccc(S(=O)(=O)Nc2ccc(Cl)cc2)c1)c1cc2c(s1)CCCC2	Nrf2 inh 23µM, A549 tox inconclusive
COc1ccc2c(c1)CC/C(=C\c1ccc(C)o1)C2=O	Nrf2 ARE act inconclusive
COc1cccc(C#CC2=CC(=O)C[C@H](c3ccc(F)cc3)C2)c1	Nrf2 ARE act 16µM (no result: Nrf2 inh, Giardia kill, A549 tox, Anesthetic bind)
Cc1c(C(=O)Nc2ccc(F)cc2)oc2ccc(S(=O)(=O)N3CC(C)CC(C)C3)cc12 (configuration not stated)	Nrf2 inh 7.3µM
Cc1cc2c(c(=O)o1)[C@H](O)[C@H]1O[C@@H]1C2=O	none (no result: Nrf2 ARE act, Nrf2 inh, Giardia kill, A549 tox, mIDH1 inhibitor)
CN(CC(=O)NCCc1ccc(S(N)(=O)=O)cc1)Cc1ccc(Cl)cc1Cl	Nrf2 inh 18µM
O=C1CSC2(C(=O)N(Cc3cccc(C(F)(F)F)c3)c3ccccc32)N1c1ccc(F)c(F)c1 (configuration not stated)	Nrf2 inh inconclusive, A549 tox inconclusive (no result: Giardia kill)
CN1CCN(C(CNC(=O)C(=O)Nc2ccc(Cl)cc2)c2cccnc2)CC1 (configuration not stated)	Nrf2 inh inconclusive, A549 tox inconclusive (no result: Giardia kill)
O=C1/C(=C/c2ccccc2)CCC1C1CCCC1 (configuration not stated)	Nrf2 inh inconclusive
Cc1ccc(CNC(=O)c2c(C)oc3nc(C)nc(N4CCOCC4)c23)cc1	none (no result: Giardia kill)
CCOC(=O)c1cc(-c2ccc(C)cc2)n(CCC(=O)Nc2ccc(C(C)C)cc2)c1C	Nrf2 inh inconclusive (no result: Giardia kill)
CCc1ccc(NC(=O)c2cnc(N3CCN(c4ccccn4)CC3)c3ccccc23)cc1	Nrf2 inh 12µM, A549 tox inconclusive
CCOCCCNC(=O)/C(C#N)=C/c1cc(OC)c(O)c([N+](=O)[O-])c1	A549 tox 18µM, Anesthetic bind inconclusive
COc1ccc(-c2nc(NC(=O)C3CC(=O)N(c4ccc5c(c4)OCCO5)C3)sc2C)cc1 (configuration not stated)	Nrf2 inh 14.6µM, A549 tox inconclusive
COC(=O)c1sc(NC(=O)c2ccc([N+](=O)[O-])o2)c(C#N)c1C	Nrf2 ARE act inconclusive, Nrf2 inh inconclusive, Giardia kill -93
Nc1ccc(N2CCCCC2)c2nonc12	Nrf2 inh inconclusive
N#Cc1nc(-c2ccc(COc3ccccc3)o2)oc1NCc1cccnc1	Nrf2 inh inconclusive (no result: Giardia kill)
C=CCn1c(-c2ccc(S(=O)(=O)N3CCOCC3)cc2)csc1=Nc1ccccc1	Nrf2 inh inconclusive
COc1cccc(NC(=O)/C(C#N)=C/c2c(C)n(Cc3ccccc3)c3ccccc23)c1	Nrf2 inh 12µM (no result: Giardia kill)
COc1ccccc1C(C[N+](=O)[O-])c1c(N)n(C)c(=O)n(C)c1=O (configuration not stated)	Nrf2 ARE act inconclusive, Nrf2 inh 12µM, A549 tox inconclusive
CCOc1ccc(C2CC=C(C(C)=O)CN2S(=O)(=O)c2ccc(C)cc2)cc1 (configuration not stated)	none (no result: Nrf2 inh, Giardia kill, A549 tox, Anesthetic bind, mIDH1 inhibitor)
Cc1ccc(N=c2oc3cc(O)ccc3cc2C(N)=O)cc1	Nrf2 inh 20.6µM
Cc1ccc(S(=O)(=O)N2CCN(CCc3ccccc3)CC2)c(C)c1	Nrf2 inh 18.4µM
CCOc1ccccc1NC(=O)c1cnc(N2CCOCC2)c2ccccc12	none (no result: Nrf2 inh, Giardia kill)
Cc1ccc(S(N)(=O)=O)cc1NC(=O)/C=C/c1cccs1	Nrf2 ARE act 13µM (no result: Nrf2 inh)
CSc1ccc(CNC(=O)CCc2c(C)nn(-c3ccc(N4CCCC4)nn3)c2C)cc1	none (no result: Giardia kill)
Cc1ccc(Sc2ccc([N+](=O)[O-])cc2[N+](=O)[O-])nc1	Nrf2 ARE act 16µM
COc1ccc(S(=O)(=O)Nc2cc3c(cc2NCc2ccccc2)n(C)c(=O)n3C)cc1OC	Nrf2 ARE act inconclusive, Nrf2 inh inconclusive (no result: Giardia kill)
CCOc1cc(/C=C2\SC(=N)N(c3nccs3)C2=O)ccc1OCCN1CCOCC1	Nrf2 inh 18.4µM, Giardia kill inconclusive, A549 tox 20.6µM, Anesthetic bind inconclusive
COCCN1C[C@@H](CO)O[C@@H](n2cnc3c(NC4CCCC4)ncnc32)C1	none (no result: Nrf2 inh, Giardia kill, A549 tox, Anesthetic bind, mIDH1 inhibitor)
CCCC[C@@H](C=O)NC(=O)[C@H](CC(C)C)NC(=O)OCc1ccccc1	none (no result: Nrf2 ARE act, Nrf2 inh, Giardia kill, A549 tox, mIDH1 inhibitor)
O=C(Cn1c(=O)oc2cc(S(=O)(=O)N3CCCC3)ccc21)Nc1ccc(F)cc1F	none (no result: Giardia kill, mIDH1 inhibitor)
COc1ccc([C@@H]2C(C#N)=C(N)S[C@@H](c3ccccc3)[C@@H]2[N+](=O)[O-])cc1	Nrf2 inh 21µM
CCOC(=O)c1ccc(NC(=O)CCc2nc(-c3ccccc3Cl)no2)cc1	Nrf2 inh 16µM
CN[C@@H]1[C@H](O[C@@H]2O[C@H](C)[C@@](O)(CO)[C@H]2O[C@H]2[C@H](O)[C@H](O)[C@H](N=C(N)N)[C@@H](O)[C@@H]2N=C(N)N)O[C@@H](CO)[C@H](O)[C@H]1O	none (no result: Nrf2 ARE act, Nrf2 inh, Giardia kill, A549 tox, mIDH1 inhibitor)
Cc1ccc(S/C(=N/S(=O)(=O)c2ccc(Cl)cc2)c2ccccc2)cc1	none (no result: Nrf2 ARE act, Anesthetic bind, mIDH1 inhibitor)
